Laboratory results: PubChem BioAssay (NCI)
Compounds without any hit were thinned out: in the full panel of roughly 79,000, 15% have a hit. Calls of active or inactive are those of the source. Cut-off read from the data, not from the text of the source: active = growth inhibition above about 70%; inactive = the rest.

Legend:
[1] = NCI Yeast Anticancer Drug Screen. Data for the wt1 strain (AID 149);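 note: 0% = growth of vehicle-treated wt1 cultures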; settings: S. cerevisiae wt1 strain (SPY 50644) growth inhibition, hits give high values
Method in brief: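 wt1 yeast, compound-treated; % growth inhibition vs vehicle control.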

[2] = NCI Yeast Anticancer Drug Screen. Data for the rad50EPP+ strain (AID 151);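 note: 0% = growth of vehicle-treated control cultures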; settings: S. cerevisiae rad50 mutant strain, hits give high values
Method in brief: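 rad50EPP+ yeast treated with test compounds. Readout: growth vs vehicle control.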

[3] = NCI Yeast Anticancer Drug Screen. Data for the mgt1 strain (AID 153); settings: S. cerevisiae mgt1 mutant growth inhibition, hits give high values
Method in brief: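 Growth inhibition relative to vehicle controls was scored for the mgt1 yeast strain after compound exposure.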

[4] = NCI Yeast Anticancer Drug Screen. Data for the rad50 strain (AID 155);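 note: 0% = growth of vehicle-only cultures of the same strain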; settings: S. cerevisiae rad50 strain growth inhibition, hits give high values
Method in brief: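 Genetically altered yeast (DNA repair pathway); compound treatment; growth inhibition vs vehicle ctrl.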

[5] = NCI Yeast Anticancer Drug Screen. Data for the mec2-1 strain (AID 157); settings: S. cerevisiae mec2-1 strain, hits give high values
Method in brief: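 Growth inhibition is read against vehicle-treated controls after compound exposure of the mec2-1 yeast strain, which is defective in DNA damage repair or cell cycle control.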

[6] = NCI Yeast Anticancer Drug Screen. Data for the rad14 strain (AID 159);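 note: 0% = growth of vehicle-treated control cultures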; settings: S. cerevisiae rad14 strain growth inhibition, hits give high values
Method in brief: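 Test compounds were applied to a repair-deficient yeast strain. Its growth was then compared with that of cultures given vehicle alone, and inhibition was expressed relative to those controls.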

[7] = NCI Yeast Anticancer Drug Screen. Data for the sgs1 mgt1 strain (AID 161);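 note: 0% = growth of cultures given vehicle only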; settings: S. cerevisiae sgs1 mgt1 strain, hits give high values
Method in brief: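 Yeast cells carrying a defined DNA-repair defect were exposed to test compounds. Growth inhibition was measured relative to vehicle-treated controls.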

[8] = NCI Yeast Anticancer Drug Screen. Data for the CLN2oe strain (AID 163);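 note: 0% = growth of vehicle-only control cultures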; settings: S. cerevisiae CLN2oe strain, hits give high values
Method in brief: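 Compound-treated yeast; growth vs vehicle ctrl = % inhibition. Genetically altered strain (cell-cycle control).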

[9] = NCI Yeast Anticancer Drug Screen. Data for the cln2 rad14 strain (AID 165);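 note: 0% = growth equal to vehicle treated cultures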; settings: S. cerevisiae cln2 rad14 strain, hits give high values
Method in brief: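 Growth inhibition, relative to vehicle-treated controls, is the read-out. The test organism is a yeast strain with defined genetic alterations, cln2 rad14.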

[10] = NCI Yeast Anticancer Drug Screen. Data for the bub3 strain (AID 167); settings: S. cerevisiae bub3 mutant strain, hits give high values
Method in brief: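 Yeast carrying a defined mutation is treated with each compound, and growth is compared with that of vehicle-exposed cells to give inhibition.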

[11] = NCI Yeast Anticancer Drug Screen. Data for the wt2 strain (AID 169);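 note: 0% = growth of vehicle-treated yeast cultures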; settings: S. cerevisiae wt2 strain growth inhibition, hits give high values
Method in brief: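 Compound exposure of yeast; growth compared with vehicle controls; inhibition reported.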

[12] = NCI Yeast Anticancer Drug Screen. Data for the mlh1 strain (AID 171);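 note: 0% = growth of vehicle-treated control cultures of the same strain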; settings: S. cerevisiae mlh1 strain growth inhibition, hits give high values
Method in brief: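 Compounds are applied to a genetically altered yeast strain, and its growth is compared with that of vehicle-treated cultures to give percent inhibition.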

[13] = NCI Yeast Anticancer Drug Screen. Data for the sgs1 strain (AID 173);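 note: 0% = growth of vehicle-only control cultures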; settings: S. cerevisiae sgs1 mutant, hits give high values
Method in brief: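 Compounds applied to genetically altered yeast; growth compared with vehicle-treated cultures to give % inhibition.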

[14] = NCI Yeast Anticancer Drug Screen. Data for the mlh1 rad18 strain (AID 175); settings: S. cerevisiae mlh1 rad18 strain growth inhibition, hits give high values
Method in brief: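 Cells of a genetically altered yeast strain, deficient in DNA damage repair, were treated with compound. Their growth was then compared with that of vehicle-treated cultures to give inhibition.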

[15] = NCI Yeast Anticancer Drug Screen. Data for the rad18 strain (AID 177); settings: S. cerevisiae rad18 mutant growth inhibition, hits give high values
Method in brief: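 Compounds are applied to a repair-deficient yeast strain, and growth is compared with that of vehicle-treated cultures to give percent inhibition.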

[16] = NCI Yeast Anticancer Drug Screen. Data for the rad52 strain (AID 147);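 note: 0% = growth of vehicle-treated control cultures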; settings: S. cerevisiae rad52 mutant growth inhibition, hits give high values
Method in brief: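 DNA repair-defective yeast; compound exposure; growth scored against vehicle controls.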

[17] = at 5.0 µM (retest, dose inferred, filed as 0.5)
[18] = at 50.0 µM (retest, dose inferred, filed as 5.0)

Measured: growth inhibition

CCCCCCSc1ncnc2[nH]ncc12
inactive: [1]; at 1.2 µM -1% | [1]; at 3.7 µM -2% | [1]; at 11.0 µM -3% | [1]; at 33.0 µM -63% | [1]; at 100.0 µM -5% | [2]; at 1.2 µM -2% | [2]; at 3.7 µM 2% | [2]; at 11.0 µM 10% | [2]; at 33.0 µM 22% | [2]; at 100.0 µM 12% | [3]; at 1.2 µM -2% | [3]; at 3.7 µM -1% | [3]; at 11.0 µM -2% | [3]; at 33.0 µM -3% | [3]; at 100.0 µM -4% | [4]; at 1.2 µM 2% | [4]; at 3.7 µM 4% | [4]; [17] -1% | [4]; at 11.0 µM 34% | [4]; at 33.0 µM 4% | [4]; [18] 5% | [4]; at 100.0 µM 5% | [5]; at 1.2 µM -3% | [5]; at 3.7 µM -2% | [5]; [17] 0% | [5]; at 11.0 µM 0% | [5]; at 33.0 µM 0% | [5]; [18] 6% | [5]; at 100.0 µM 0% | [6]; at 1.2 µM -2% | [6]; at 3.7 µM 1% | [6]; at 11.0 µM 1% | [6]; at 33.0 µM 5% | [6]; at 100.0 µM 5% | [7]; [17] -2% | [7]; [18] 0% | [8]; at 1.2 µM -7% | [8]; at 3.7 µM -8% | [8]; at 11.0 µM 3% | [8]; at 33.0 µM -4% | [8]; at 100.0 µM -4% | [9]; [17] -5% | [9]; [18] 6% | [9]; at 50.0 µM 18.9% | [10]; at 1.2 µM 4% | [10]; at 3.7 µM 7% | [10]; [17] 11% | [10]; at 11.0 µM 9% | [10]; at 33.0 µM 15% | [10]; [18] 54% | [10]; at 100.0 µM 6% | [11]; at 1.2 µM -3% | [11]; at 3.7 µM 6% | [11]; at 11.0 µM -3% | [11]; at 33.0 µM -3% | [11]; at 100.0 µM -3% | [12]; at 1.2 µM -1% | [12]; at 3.7 µM -1% | [12]; at 11.0 µM -2% | [12]; at 33.0 µM -2% | [12]; at 100.0 µM -3% | [13]; at 1.2 µM -3% | [13]; at 3.7 µM -3% | [13]; at 11.0 µM 0% | [13]; at 33.0 µM 1% | [13]; at 100.0 µM 3% | [14]; [17] -1% | [14]; [18] 4% | [15]; at 1.2 µM -2% | [15]; at 3.7 µM 1% | [15]; at 11.0 µM 6% | [15]; at 33.0 µM 1% | [15]; at 100.0 µM 3%
active: [4]; at 50.0 µM 79.4% | [5]; at 50.0 µM 76.5% | [7]; at 50.0 µM 72.1% | [10]; at 50.0 µM 93% | [14]; at 50.0 µM 80.8%

CCOC1(c2cccc([N+](=O)[O-])c2)c2ccccc2Oc2ccccc21
active: [10]; [18] 77% | [14]; [18] 79%
inactive: [16]; at 1.2 µM 0% | [16]; at 3.7 µM 2% | [16]; at 11.0 µM 4% | [16]; at 33.0 µM 10% | [16]; at 100.0 µM 19% | [2]; at 1.2 µM 3% | [2]; at 3.7 µM 2% | [2]; at 11.0 µM 11% | [2]; at 33.0 µM 24% | [2]; at 100.0 µM 19% | [4]; at 1.2 µM 1% | [4]; at 3.7 µM 0% | [4]; [17] 41% | [4]; at 11.0 µM 4% | [4]; at 33.0 µM 7% | [4]; [18] 69% | [4]; at 50.0 µM 51.8% | [4]; at 100.0 µM 9% | [5]; at 1.2 µM -3% | [5]; at 3.7 µM 2% | [5]; [17] 3% | [5]; at 11.0 µM 0% | [5]; at 33.0 µM 7% | [5]; [18] 23% | [5]; at 50.0 µM 26.4% | [5]; at 100.0 µM 13% | [6]; at 1.2 µM 0% | [6]; at 3.7 µM 2% | [6]; at 11.0 µM 5% | [6]; at 33.0 µM 7% | [6]; at 100.0 µM 10% | [7]; [17] 26% | [7]; [18] 60% | [7]; at 50.0 µM 57.6% | [8]; at 1.2 µM -6% | [8]; at 3.7 µM -1% | [8]; at 11.0 µM 0% | [8]; at 33.0 µM -1% | [8]; at 100.0 µM 2% | [9]; [17] 12% | [9]; [18] 30% | [9]; at 50.0 µM 3.8% | [10]; at 1.2 µM -1% | [10]; at 3.7 µM -2% | [10]; [17] 32% | [10]; at 11.0 µM 3% | [10]; at 33.0 µM 1% | [10]; at 50.0 µM 51.7% | [10]; at 100.0 µM 1% | [11]; at 1.2 µM 1% | [11]; at 3.7 µM -1% | [11]; at 11.0 µM 1% | [11]; at 33.0 µM 2% | [11]; at 100.0 µM 4% | [12]; at 1.2 µM -2% | [12]; at 3.7 µM -2% | [12]; at 11.0 µM 1% | [12]; at 33.0 µM 3% | [12]; at 100.0 µM 10% | [13]; at 1.2 µM -1% | [13]; at 3.7 µM 1% | [13]; at 11.0 µM 0% | [13]; at 33.0 µM 6% | [13]; at 100.0 µM 16% | [14]; [17] 57% | [14]; at 50.0 µM 62%
